# Laboratory results as given in the supplement of paper PMC11732987, “Enantioselective OTUD7B fragment discovery through chemoproteomics screening and high-throughput optimisation” (Communications Chemistry, 2025).
# A number with no mark means an inactive call.
# Compound: ClCC(=O)N1CCC(CC#N)C1
# Test: log2 ratio of Biotin-Ahx-Ub-VS probe labelling (compound/DMSO); higher = less target engagement, active = hit call of the paper (q ≤ 0.05, log2 ratio ≤ -1)
# Details: compound concentration: 50uM; treatment time: 3 h
# Method: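 Round 2 competitive ABPP in HEK293T lysate. Purified HTC-D2B compounds were tested at 50 and 200 µM for 3 h, followed by Biotin-Ahx-Ub-VS enrichment and diaPASEF LC-MS/MS. Values are the average log2 ratio (compound/DMSO) from an unpaired t-test (n=3 treated, n=26 DMSO).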
# Chain of UniProt Q13107 (Q13107 whole entry): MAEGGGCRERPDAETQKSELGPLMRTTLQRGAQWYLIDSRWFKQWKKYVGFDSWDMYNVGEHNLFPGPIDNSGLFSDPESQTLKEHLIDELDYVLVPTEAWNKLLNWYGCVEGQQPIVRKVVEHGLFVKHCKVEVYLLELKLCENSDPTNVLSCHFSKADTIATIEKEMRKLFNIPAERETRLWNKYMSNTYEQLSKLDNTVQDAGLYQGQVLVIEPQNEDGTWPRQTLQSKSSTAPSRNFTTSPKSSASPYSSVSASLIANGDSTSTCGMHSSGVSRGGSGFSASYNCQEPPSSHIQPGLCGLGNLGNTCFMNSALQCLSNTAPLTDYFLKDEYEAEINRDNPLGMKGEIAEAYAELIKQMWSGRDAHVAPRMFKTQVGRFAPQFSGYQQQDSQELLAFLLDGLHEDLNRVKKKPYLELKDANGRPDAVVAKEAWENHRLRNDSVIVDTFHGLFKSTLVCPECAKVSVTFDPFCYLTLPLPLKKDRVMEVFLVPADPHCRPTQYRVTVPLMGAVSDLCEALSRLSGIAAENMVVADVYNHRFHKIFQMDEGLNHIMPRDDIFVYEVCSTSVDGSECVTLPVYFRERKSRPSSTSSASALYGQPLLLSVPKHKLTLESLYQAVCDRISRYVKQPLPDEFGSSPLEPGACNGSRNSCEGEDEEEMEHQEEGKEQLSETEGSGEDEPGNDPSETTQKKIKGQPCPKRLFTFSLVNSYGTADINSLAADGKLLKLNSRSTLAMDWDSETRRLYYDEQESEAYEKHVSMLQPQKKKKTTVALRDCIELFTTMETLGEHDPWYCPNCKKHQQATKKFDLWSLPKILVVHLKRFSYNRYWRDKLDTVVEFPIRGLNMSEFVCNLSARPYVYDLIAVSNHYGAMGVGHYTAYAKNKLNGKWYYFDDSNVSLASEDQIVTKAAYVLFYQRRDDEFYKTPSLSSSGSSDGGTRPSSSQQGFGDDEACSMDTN
# Chain of UniProt Q9P275 (Q9P275 whole entry): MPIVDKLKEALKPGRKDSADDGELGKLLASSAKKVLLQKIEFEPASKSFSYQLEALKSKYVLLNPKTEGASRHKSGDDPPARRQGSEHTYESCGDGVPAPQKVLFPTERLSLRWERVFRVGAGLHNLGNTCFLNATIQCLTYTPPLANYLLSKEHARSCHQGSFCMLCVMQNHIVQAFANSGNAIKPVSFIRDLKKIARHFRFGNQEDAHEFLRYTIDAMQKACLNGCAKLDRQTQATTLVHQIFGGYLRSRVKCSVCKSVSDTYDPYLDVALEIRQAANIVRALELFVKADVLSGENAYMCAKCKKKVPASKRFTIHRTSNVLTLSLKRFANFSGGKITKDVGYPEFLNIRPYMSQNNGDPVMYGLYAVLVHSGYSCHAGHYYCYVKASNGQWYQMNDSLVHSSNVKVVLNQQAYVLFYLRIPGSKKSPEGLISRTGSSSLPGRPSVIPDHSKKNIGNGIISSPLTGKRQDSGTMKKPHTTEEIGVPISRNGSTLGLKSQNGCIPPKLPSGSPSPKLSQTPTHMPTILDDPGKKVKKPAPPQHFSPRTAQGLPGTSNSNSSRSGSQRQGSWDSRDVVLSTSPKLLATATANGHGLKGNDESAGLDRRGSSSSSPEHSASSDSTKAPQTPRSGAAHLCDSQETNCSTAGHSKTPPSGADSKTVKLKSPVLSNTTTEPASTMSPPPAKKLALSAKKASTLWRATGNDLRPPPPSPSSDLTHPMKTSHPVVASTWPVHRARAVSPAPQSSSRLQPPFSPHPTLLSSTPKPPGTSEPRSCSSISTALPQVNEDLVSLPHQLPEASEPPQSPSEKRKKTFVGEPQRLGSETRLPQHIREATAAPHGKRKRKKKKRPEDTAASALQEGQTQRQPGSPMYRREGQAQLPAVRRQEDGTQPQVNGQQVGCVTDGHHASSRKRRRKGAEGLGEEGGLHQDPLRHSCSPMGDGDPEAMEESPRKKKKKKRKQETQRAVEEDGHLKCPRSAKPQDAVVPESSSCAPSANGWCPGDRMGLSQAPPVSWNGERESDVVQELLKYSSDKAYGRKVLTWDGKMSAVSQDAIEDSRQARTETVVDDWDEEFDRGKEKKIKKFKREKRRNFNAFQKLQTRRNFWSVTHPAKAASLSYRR
# Chain of UniProt P15374 (P15374 whole entry): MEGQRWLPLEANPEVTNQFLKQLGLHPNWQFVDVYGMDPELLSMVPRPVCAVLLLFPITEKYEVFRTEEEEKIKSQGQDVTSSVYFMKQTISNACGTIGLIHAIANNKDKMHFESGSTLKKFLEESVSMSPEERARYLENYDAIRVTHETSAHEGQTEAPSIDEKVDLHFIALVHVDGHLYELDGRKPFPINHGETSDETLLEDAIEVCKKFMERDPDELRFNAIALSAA
# Chain of UniProt Q96RU2 (Q96RU2 whole entry): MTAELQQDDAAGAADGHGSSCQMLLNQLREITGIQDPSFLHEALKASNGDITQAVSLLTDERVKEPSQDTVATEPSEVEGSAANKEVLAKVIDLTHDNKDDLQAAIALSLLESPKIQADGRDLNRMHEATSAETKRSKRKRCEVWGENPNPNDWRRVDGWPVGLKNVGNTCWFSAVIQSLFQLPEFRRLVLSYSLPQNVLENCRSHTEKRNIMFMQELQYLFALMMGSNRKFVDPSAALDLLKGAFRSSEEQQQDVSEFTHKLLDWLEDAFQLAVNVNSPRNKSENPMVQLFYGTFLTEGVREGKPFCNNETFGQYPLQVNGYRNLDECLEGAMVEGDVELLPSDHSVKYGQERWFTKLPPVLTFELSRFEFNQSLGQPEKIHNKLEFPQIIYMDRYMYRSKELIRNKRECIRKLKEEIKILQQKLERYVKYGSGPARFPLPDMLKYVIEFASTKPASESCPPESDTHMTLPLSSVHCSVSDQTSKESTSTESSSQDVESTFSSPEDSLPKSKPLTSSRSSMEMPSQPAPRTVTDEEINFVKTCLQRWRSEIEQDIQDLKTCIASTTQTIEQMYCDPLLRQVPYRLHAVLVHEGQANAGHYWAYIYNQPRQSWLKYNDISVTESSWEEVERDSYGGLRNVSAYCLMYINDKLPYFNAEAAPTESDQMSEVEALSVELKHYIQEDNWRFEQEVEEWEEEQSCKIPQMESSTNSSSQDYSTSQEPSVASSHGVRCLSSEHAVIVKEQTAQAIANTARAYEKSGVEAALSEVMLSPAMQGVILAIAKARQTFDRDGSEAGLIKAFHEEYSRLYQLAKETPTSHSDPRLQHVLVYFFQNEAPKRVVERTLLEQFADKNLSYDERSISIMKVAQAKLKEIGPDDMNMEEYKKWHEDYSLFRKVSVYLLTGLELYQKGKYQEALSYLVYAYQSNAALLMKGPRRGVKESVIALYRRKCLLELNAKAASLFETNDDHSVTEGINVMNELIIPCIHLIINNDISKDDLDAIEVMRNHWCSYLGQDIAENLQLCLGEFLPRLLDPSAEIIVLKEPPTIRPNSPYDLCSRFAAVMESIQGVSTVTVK
# Chain of UniProt P51784 (P51784 whole entry): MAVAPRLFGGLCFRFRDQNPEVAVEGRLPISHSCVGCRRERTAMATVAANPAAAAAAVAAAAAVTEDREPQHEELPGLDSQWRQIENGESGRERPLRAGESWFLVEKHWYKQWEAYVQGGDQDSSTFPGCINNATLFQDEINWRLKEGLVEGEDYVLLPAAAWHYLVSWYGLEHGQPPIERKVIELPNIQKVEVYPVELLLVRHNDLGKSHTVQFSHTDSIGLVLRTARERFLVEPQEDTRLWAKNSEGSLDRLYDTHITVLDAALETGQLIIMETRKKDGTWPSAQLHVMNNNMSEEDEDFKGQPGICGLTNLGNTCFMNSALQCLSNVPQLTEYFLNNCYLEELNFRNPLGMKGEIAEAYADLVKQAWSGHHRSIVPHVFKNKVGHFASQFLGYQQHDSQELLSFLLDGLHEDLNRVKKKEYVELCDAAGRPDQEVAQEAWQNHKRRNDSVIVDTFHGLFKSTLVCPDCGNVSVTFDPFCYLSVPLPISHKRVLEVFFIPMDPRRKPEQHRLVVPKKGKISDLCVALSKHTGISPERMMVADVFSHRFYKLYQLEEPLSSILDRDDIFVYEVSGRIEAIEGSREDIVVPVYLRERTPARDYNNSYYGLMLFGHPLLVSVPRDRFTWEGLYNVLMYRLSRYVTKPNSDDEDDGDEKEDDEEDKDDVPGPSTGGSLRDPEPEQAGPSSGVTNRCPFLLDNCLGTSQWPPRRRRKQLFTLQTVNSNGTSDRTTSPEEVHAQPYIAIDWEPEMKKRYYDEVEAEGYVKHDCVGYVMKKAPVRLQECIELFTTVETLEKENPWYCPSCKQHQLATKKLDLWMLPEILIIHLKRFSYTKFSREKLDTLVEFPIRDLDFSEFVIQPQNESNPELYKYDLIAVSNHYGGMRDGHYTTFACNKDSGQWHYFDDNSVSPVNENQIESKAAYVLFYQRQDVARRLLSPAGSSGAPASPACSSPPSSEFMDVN
# Chain of UniProt P09936 (P09936 whole entry, looked up): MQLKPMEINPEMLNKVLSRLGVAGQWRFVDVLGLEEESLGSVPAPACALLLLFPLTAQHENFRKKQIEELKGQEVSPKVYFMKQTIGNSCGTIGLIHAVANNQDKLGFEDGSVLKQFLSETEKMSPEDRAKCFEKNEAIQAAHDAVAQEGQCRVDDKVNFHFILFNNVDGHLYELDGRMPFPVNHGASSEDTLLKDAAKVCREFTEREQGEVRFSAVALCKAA
# Chain of UniProt Q9Y5K5 (Q9Y5K5 whole entry): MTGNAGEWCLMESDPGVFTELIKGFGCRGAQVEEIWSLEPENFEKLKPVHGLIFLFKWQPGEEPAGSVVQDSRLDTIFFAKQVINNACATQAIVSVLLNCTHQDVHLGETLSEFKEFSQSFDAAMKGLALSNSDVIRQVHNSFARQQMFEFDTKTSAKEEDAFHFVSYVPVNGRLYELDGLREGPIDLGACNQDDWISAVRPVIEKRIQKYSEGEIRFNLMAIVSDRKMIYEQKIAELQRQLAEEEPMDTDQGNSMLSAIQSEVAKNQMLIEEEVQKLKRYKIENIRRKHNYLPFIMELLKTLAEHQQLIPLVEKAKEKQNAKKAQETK
row,Target,log2 ratio of Biotin-Ahx-Ub-VS probe labelling
1,OTUD4 (UniProt Q01804),-0.19
2,USP5 (UniProt P45974),-0.0602
3,UniProt Q70EL2,-0.0717
4,UCHL5 (UniProt Q9Y5K5),-0.227
5,BAP1 (UniProt Q92560),-0.376
6,USP10 (UniProt Q14694),-0.155
7,USP4 (UniProt Q13107),-0.106
8,USP54 (UniProt Q70EL1),-0.068
9,USP39 (UniProt Q53GS9),-0.0848
10,USP22 (UniProt Q9UPT9),-0.132
11,UCHL1 (UniProt P09936),-0.297
12,USP36 (UniProt Q9P275),-0.193
13,ATXN3 (UniProt P54252),-0.387
14,UCHL3 (UniProt P15374),-0.263
15,UniProt Q9UGI0,-0.025
16,USP19 (UniProt O94966),-0.285
17,USP24 (UniProt Q9UPU5),-0.155
18,USP42 (UniProt Q9H9J4),-0.0062
19,USP28 (UniProt Q96RU2),-0.0624
20,UniProt P51784,-0.0555

# Same assay, conditions: compound concentration: 200uM; treatment time: 3 h
row,Target,log2 ratio of Biotin-Ahx-Ub-VS probe labelling
1,OTUD4 (UniProt Q01804),-0.226
2,USP5 (UniProt P45974),0.0332
3,UniProt Q70EL2,-0.437
4,UCHL5 (UniProt Q9Y5K5),-0.17
5,BAP1 (UniProt Q92560),-0.502
6,USP10 (UniProt Q14694),-0.0316
7,USP4 (UniProt Q13107),0.254
8,USP54 (UniProt Q70EL1),-0.954
9,USP39 (UniProt Q53GS9),0.0939
10,USP22 (UniProt Q9UPT9),-0.153
11,UCHL1 (UniProt P09936),-0.13
12,USP36 (UniProt Q9P275),0.0225
13,ATXN3 (UniProt P54252),-0.524
14,UCHL3 (UniProt P15374),-0.193
15,UniProt Q9UGI0,-0.16
16,USP19 (UniProt O94966),-0.557
17,USP24 (UniProt Q9UPU5),-0.576
18,USP42 (UniProt Q9H9J4),0.221
19,USP28 (UniProt Q96RU2),-0.291
20,UniProt P51784,-0.0925
